From the supplement of paper PMC3545927
The list shows a part of the results. How many sequences the whole screen found active is unknown.

Target: furin, P09958
Assay: furin cleavage Z-score vs untreated control; higher = more cleavage, active = 3.5 or more, inactive = 1 or less, 8 variable residues between constant flanks
Experimental: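 Multiplexed peptide-cDNA fusion cleavage assay. 8-mer variable peptides flanked by constant Cys-Ala (N-term) and Ala-Gly-Asn-Ala-Ser-Ala-Ser-Ala (C-term) and conjugated to a cDNA oligonucleotide were bead-immobilised via the N-terminus. They were treated with purified furin at a 1:10 enzyme:substrate ratio in 50 mM HEPES pH 7.5, 1 mM CaCl2, 100 mM NaCl for 7.5, 15 or 30 min. Released cDNA was counted by next-generation sequencing, and log counts versus no-furin controls were lowess-adjusted and converted to robust Z-scores.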

Sequence of furin, P09958 (P09958 whole entry): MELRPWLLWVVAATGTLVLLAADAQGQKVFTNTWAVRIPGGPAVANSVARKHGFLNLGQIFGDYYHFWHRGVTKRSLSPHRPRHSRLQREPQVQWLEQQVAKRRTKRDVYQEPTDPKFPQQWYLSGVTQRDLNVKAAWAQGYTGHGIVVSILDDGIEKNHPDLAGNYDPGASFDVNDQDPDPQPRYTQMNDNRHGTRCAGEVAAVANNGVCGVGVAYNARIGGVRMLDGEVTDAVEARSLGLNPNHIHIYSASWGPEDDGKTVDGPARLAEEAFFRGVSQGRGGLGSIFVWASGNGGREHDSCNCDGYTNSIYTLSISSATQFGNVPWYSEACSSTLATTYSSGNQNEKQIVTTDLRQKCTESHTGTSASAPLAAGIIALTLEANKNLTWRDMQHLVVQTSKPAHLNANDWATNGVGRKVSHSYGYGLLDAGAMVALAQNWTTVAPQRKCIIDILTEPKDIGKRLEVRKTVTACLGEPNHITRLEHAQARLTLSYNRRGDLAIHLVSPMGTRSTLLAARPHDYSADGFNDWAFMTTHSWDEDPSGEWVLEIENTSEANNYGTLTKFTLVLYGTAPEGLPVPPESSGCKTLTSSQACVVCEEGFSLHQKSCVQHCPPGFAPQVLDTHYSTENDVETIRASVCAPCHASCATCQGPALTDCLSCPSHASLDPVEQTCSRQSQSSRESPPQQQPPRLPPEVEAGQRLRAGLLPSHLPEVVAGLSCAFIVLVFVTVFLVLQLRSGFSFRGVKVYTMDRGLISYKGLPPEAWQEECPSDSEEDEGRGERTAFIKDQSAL

Row | Sequence | furin cleavage Z-score (7.5 min) | furin cleavage Z-score (15 min) | furin cleavage Z-score (30 min)
1 | CAKANLLSVEAGNASASA [HC1410] | -0.514 (inactive) | -0.264 (inactive) | -1.3 (inactive)
2 | CASCPCSAHLAGNASASA [HC2500] | 0.854 (inactive) | -0.381 (inactive) | 0.717 (inactive)
3 | CAVCCCSMSYAGNASASA [HC2020] | 0.181 (inactive) | 1.69 | 1.02
4 | CATCMSADLEAGNASASA [HC984] | 0.644 (inactive) | 0.775 (inactive) | 1.54
5 | CAGFADLMGYAGNASASA [HC225] | -1.18 (inactive) | -0.646 (inactive) | -1.14 (inactive)
6 | CASPNRSRRHAGNASASA [FS-300] | 9.77 (active) | 10.7 (active) | 7.23 (active)
7 | CASPRGSRPSAGNASASA [HC210] | 0.189 (inactive) | 0.149 (inactive) | -0.107 (inactive)
8 | CAMSMRVRRHAGNASASA [FS-945] | 10 (active) | 10.3 (active) | 7.98 (active)
9 | CAGSVTVPHPAGNASASA [HC837] | 0.881 (inactive) | 0.63 (inactive) | 0.486 (inactive)
10 | CAVVLLFLLLAGNASASA [HC520] | -0.794 (inactive) | -0.656 (inactive) | -1.88 (inactive)
11 | CALDVSVIPTAGNASASA [HC871] | -2.6 (inactive) | -1.18 (inactive) | -0.758 (inactive)
12 | CADPTFTIETAGNASASA [HC894] | -0.863 (inactive) | -0.464 (inactive) | -0.935 (inactive)
13 | CATTPCSGIWAGNASASA [HC1904] | -0.536 (inactive) | 0.611 (inactive) | -1.36 (inactive)
14 | CAPSRRQQRAAGNASASA [FS-1554] | 9.53 (active) | 8.72 (active) | 7.58 (active)
15 | CAVTQLLRRLAGNASASA [HC1137] | 0.0354 (inactive) | -1.42 (inactive) | -1.96 (inactive)
16 | CAPSRRTRRLAGNASASA [FS-1555] | 7.98 (active) | 11.7 (active) | 8.56 (active)
17 | CALWGRTRRLAGNASASA [FS-60] | 1.66 | 4.15 (active) | 3.16

Row | Sequence | furin cleavage Z-score (7.5 min) | furin cleavage Z-score (15 min) | furin cleavage Z-score (30 min)
18 | CAPSCRYRRLAGNASASA [FS-1054] | 4.67 (active) | 7.06 (active) | 7.38 (active)
19 | CAPTPLLYRLAGNASASA [HC971] | -0.296 (inactive) | 0.704 (inactive) | 0.366 (inactive)
20 | CAMELCSQHLAGNASASA [HC1705] | 2.69 | 0.76 (inactive) | 2.04
21 | CAMEENSQHLAGNASASA [HC18] | 0.787 (inactive) | 0.956 (inactive) | 2.04
22 | CAGGSAGHTVAGNASASA [HC355] | 0.866 (inactive) | -0.487 (inactive) | 0.0302 (inactive)
23 | CAPVCCSMSYAGNASASA [HC1999] | 0.302 (inactive) | -0.969 (inactive) | 1.74
24 | CAFKTWLKAKAGNASASA [HC1156] | -0.496 (inactive) | -0.829 (inactive) | -0.782 (inactive)
25 | CASVLIARDQAGNASASA [HC1586] | 0.606 (inactive) | 0.779 (inactive) | -0.441 (inactive)
26 | CADPQRSRRCAGNASASA [FS-986] | 0.928 (inactive) | 0.649 (inactive) | 1.13
27 | CASGARRRRCAGNASASA [FS-498] | 0.58 (inactive) | 0.416 (inactive) | 0.773 (inactive)
28 | CADLELITSCAGNASASA [HC1550] | 0.66 (inactive) | -0.229 (inactive) | 0.498 (inactive)
29 | CAQSLRCRRCAGNASASA [FS-623] | -0.625 (inactive) | -0.00103 (inactive) | -0.127 (inactive)
30 | CAEHHRSRRCAGNASASA [FS-989] | 2.96 | 3.54 (active) | 3.96 (active)
31 | CAIPDRLRKCAGNASASA [FS-1014] | -0.934 (inactive) | -0.376 (inactive) | -0.995 (inactive)
32 | CASQLRYRRCAGNASASA [FS-503] | 5.96 (active) | 7.81 (active) | 5.84 (active)
33 | CAQVMRRRRCAGNASASA [FS-1558] | 7.16 (active) | 5.85 (active) | 4.82 (active)
